Consider 18 compounds from PubChem BioAssay (Tox21).

Results filed as inconclusive are left out. Values without a mark were called inactive. Active and inactive are the calls of the source. Unless noted, the call rests on the fitted dose curve; in most records, active means well fitted cell-killing curve with a large enough effect in the repeat runs (not every such curve was filed as active); inconclusive means weak or mixed curves, or effect the other way; inactive means no such curve, though single readings can be large or run the other way.
On the % scale 0 is the no-effect control and ±100 the full control effect.

Bile acid receptor (Homo sapiens), sequence (Q96RI1 whole entry, looked up): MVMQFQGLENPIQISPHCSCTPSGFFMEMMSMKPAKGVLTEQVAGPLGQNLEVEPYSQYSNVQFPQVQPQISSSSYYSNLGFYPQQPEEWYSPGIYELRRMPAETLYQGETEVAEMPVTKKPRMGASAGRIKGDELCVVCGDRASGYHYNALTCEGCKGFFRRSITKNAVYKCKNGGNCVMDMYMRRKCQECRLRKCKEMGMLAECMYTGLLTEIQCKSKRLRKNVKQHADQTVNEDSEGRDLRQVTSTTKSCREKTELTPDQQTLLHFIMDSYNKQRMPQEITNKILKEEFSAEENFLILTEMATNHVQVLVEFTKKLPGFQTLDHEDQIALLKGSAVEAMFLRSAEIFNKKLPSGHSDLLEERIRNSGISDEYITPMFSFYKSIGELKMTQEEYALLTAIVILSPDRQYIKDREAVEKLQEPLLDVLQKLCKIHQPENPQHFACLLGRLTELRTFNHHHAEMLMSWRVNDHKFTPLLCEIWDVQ

The first assay deals with Peroxisome proliferator-activated receptor delta (Homo sapiens) (UniProt Q03181). The assay is described as follows: qHTS assay to identify small molecule antagonists of the peroxisome proliferator-activated receptor delta (PPARd) signaling pathway (AID 743215; active means well fitted inhibition curve with a large enough effect in the signal ratio in the repeat runs, not every such curve was filed as active; the % refers to the signal ratio;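 further: cells stimulated with agonist L165041 at 300 nM final during compound exposure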; further: potency means the concentration at half of the fitted maximal effect). Conditions: HEK293H PPARd-UAS-bla, beta-lactamase FRET ratio, antagonist, 17 h; series mostly up to 62 µM; ratio activity, negative = inhibition: at the top concentration. The gist of the method: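 HEK293H GeneBLAzer PPARd UAS-bla reporter cells; cpd + L165041 300 nM final, 17 h 37 C; LiveBLAzer B/G FRET substrate 2 h RT; fluorescence intensity read-out. Antagonist mode.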
Peroxisome proliferator-activated receptor delta (Homo sapiens), sequence (Q03181 whole entry, looked up): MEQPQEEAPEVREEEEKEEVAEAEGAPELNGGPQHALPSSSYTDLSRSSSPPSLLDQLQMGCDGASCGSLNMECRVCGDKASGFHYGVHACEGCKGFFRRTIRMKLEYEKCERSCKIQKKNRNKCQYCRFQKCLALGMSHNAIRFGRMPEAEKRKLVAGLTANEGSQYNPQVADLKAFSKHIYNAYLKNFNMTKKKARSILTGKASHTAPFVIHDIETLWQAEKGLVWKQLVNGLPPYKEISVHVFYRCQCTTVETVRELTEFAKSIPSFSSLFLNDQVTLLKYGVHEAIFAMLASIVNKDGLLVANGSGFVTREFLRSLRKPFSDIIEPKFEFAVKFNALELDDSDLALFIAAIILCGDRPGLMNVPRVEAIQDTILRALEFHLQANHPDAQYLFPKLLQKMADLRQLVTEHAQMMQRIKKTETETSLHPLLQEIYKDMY
With `N#Cc1nc(Cl)c(Cl)c(Cl)c1Cl`, the Potency is 7.76 µM (active).
Turning to `Clc1nc(C(Cl)(Cl)Cl)c(Cl)c(Cl)c1Cl`, the “ratio activity, negative = inhibition” value was 0.0953%.
For `CC(O)(c1ccc(Cl)cc1)c1ccc(Cl)cc1`, the “ratio activity, negative = inhibition” value was -17.8%.
Still for that read-out and setting: to `CCCCCCCCCC[N+](C)(CCCCCCCCCC)CCC[Si](OC)(OC)OC` belongs 23%; to `SC1CCCCC1`, -0.176% [at 80.4 µM].
Turning to `CN1CCN(c2ccccc2/C=C2\SCCN(c3ccc(Cl)c(Cl)c3)C2=O)CC1`, the Potency is 21.9 µM (active).
With `CCCCCCCCOC(=O)c1cc(O)c(O)c(O)c1`, the Potency is 49 µM (active).
With `CN(C/C=C/c1ccccc1)Cc1cccc2ccccc12`, the “ratio activity, negative = inhibition” value was -23.2%.
Turning to `CC(=O)[C@]1(O)Cc2c(O)c3c(c(O)c2[C@@H](O[C@H]2C[C@H](N)[C@H](O)[C@H](C)O2)C1)C(=O)c1ccccc1C3=O`, the Potency is 3.76 µM (active).

The target in another assay is Bile acid receptor (Homo sapiens) (UniProt Q96RI1). The assay is described as follows: qHTS assay to identify small molecule antagonists of the farnesoid-X-receptor (FXR) signaling pathway (AID 743217; active means well fitted inhibition curve with a large enough effect in the signal ratio in the repeat runs, not every such curve was filed as active; the % refers to the signal ratio). The settings on record: HEK293T FXR-UAS-bla, beta-lactamase ratio, CDCA-stimulated, 16 h; series mostly up to 62.6 µM; activity change, negative = inhibition: at the top concentration. In outline:
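Read-out: beta-lactamase FRET fluorescence (LiveBLAzer B/G substrate, 2 h, room temperature) in GeneBLAzer FXR-UAS-bla HEK 293T cells. Compounds were co-dosed with 50 uM chenodeoxycholic acid (final) and incubated 16 h at 37 °C.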
As to `CC(O)(c1ccc(Cl)cc1)c1ccc(Cl)cc1`, the “activity change, negative = inhibition” value is -16.7%.
As to `COc1cc([C@@H]2c3cc4c(cc3[C@@H](O[C@@H]3O[C@@H]5CO[C@@H](C)O[C@H]5[C@H](O)[C@H]3O)[C@H]3COC(=O)[C@H]23)OCO4)cc(OC)c1O`, the “activity change, negative = inhibition” value was -13.8%.
Same read-out and setting: the figure for `O=C1CCC/C=C\CCCCCCCCCC1` is 1.46%.
As for `Oc1ccc(Cl)cc1C1CCCC1`, the “activity change, negative = inhibition” value was -11.1%.
For `COc1c(Br)cc(Br)c(C)c1Br`, the “activity change, negative = inhibition” value was 1.46%.

A further assay shares this target. The experiment in a line: qHTS assay to identify small molecule agonists of the farnesoid-X-receptor (FXR) signaling pathway (AID 743220; active means well fitted activation curve with a large enough effect in the signal ratio in the repeat runs, not every such curve was filed as active; the % refers to the signal ratio). The settings on record: HEK293T FXR-UAS-bla, beta-lactamase FRET ratio, 16 h; series mostly up to 62.6 µM; activation: at the top concentration. The gist of the method:
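FXR-UAS-bla HEK 293T cells carrying a UAS-driven beta-lactamase reporter were plated for 5 h at 37C/5% CO2, then exposed to DMSO-dissolved Tox21 10K compounds for 16 h at 37C. A LiveBLAzer B/G FRET substrate was loaded for 2 h at room temperature before fluorescence reading.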
With `Clc1nc(C(Cl)(Cl)Cl)c(Cl)c(Cl)c1Cl`, the “activation” value was -4.88%.
With `CN1CCN(CCCN2c3ccccc3Sc3ccc(C(F)(F)F)cc32)CC1`, the “activation” value was 12.9%.
For `CC(O)(c1ccc(Cl)cc1)c1ccc(Cl)cc1`, the “activation” value is 1.65%.
With `SC1CCCCC1`, the “activation” value was 1.77% [at 81.1 µM].
Consider `COc1cc([C@@H]2c3cc4c(cc3[C@@H](O[C@@H]3O[C@@H]5CO[C@@H](C)O[C@H]5[C@H](O)[C@H]3O)[C@H]3COC(=O)[C@H]23)OCO4)cc(OC)c1O`, for which the “activation” value was 2.09%.
In the case of `O=C1CCC/C=C\CCCCCCCCCC1`, the “activation” value is 0.942%.
As for `CN(C/C=C/c1ccccc1)Cc1cccc2ccccc12`, the “activation” value was 2.28%.
For `Oc1ccc(Cl)cc1C1CCCC1`, the “activation” value was 1.35%.
For `COc1c(Br)cc(Br)c(C)c1Br`, the “activation” value was 3.12%.

Tested on in the next assay: not listed separately
The experiment in a line: qHTS assay to identify small molecule antagonists of the farnesoid-X-receptor (FXR) signaling pathway - cell viability counter screen (AID 743221). Further: nearly all actives have a fitted effect of over 50% in size. Further: potency means the concentration at half of the fitted maximal effect. Conditions: FXR-bla HEK293T viability, CellTiter-Glo luminescence, 16 h; series mostly up to 62.6 µM; activity change, negative = cytotoxicity: at the top concentration. In outline:
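GeneBLAzer FXR-UAS-bla HEK 293T cells, compound plus chenodeoxycholic acid (50 uM final), 16 h at 37 C. CellTiter-Glo added to the same wells after the beta-lactamase read; luminescence read after 30 min at room temperature as viability.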
Take `CN1CCN(CCCN2c3ccccc3Sc3ccc(C(F)(F)F)cc32)CC1`: the Potency is 26.6 µM (active).
For `CC(O)(c1ccc(Cl)cc1)c1ccc(Cl)cc1`, the “activity change, negative = cytotoxicity” value is -8.03%.
In the case of `Cc1ccc(Cl)c(N)c1Cl`, the “activity change, negative = cytotoxicity” value was 9%.
`CCCCCCCCCCCCCCCCC(C(=O)O)C(O)(CC(=O)O)C(=O)O` (stereo unspecified): the Potency was 23.7 µM (active).
As to `COc1cc([C@@H]2c3cc4c(cc3[C@@H](O[C@@H]3O[C@@H]5CO[C@@H](C)O[C@H]5[C@H](O)[C@H]3O)[C@H]3COC(=O)[C@H]23)OCO4)cc(OC)c1O`, the “activity change, negative = cytotoxicity” value is 6.97%.
Regarding `O=C1CCC/C=C\CCCCCCCCCC1`, the “activity change, negative = cytotoxicity” value is -21.3%.
With `CN1CCN(c2ccccc2/C=C2\SCCN(c3ccc(Cl)c(Cl)c3)C2=O)CC1`, the Potency was 54.9 µM (active).
As for `O=C1OC(O)C(C(Cl)Cl)=C1Cl` (stereo unspecified), the “activity change, negative = cytotoxicity” value is -1.29% [at 81.1 µM].
For the compound `CN(C/C=C/c1ccccc1)Cc1cccc2ccccc12`, the “activity change, negative = cytotoxicity” value is -23.5%.
In the case of `CN1CCN(CCCN2c3ccccc3Sc3ccc(Cl)cc32)CC1`, the Potency was 23.7 µM (active).
With `Oc1ccc(Cl)cc1C1CCCC1`, the “activity change, negative = cytotoxicity” value was -0.23%.
Take `CC(=O)[C@]1(O)Cc2c(O)c3c(c(O)c2[C@@H](O[C@H]2C[C@H](N)[C@H](O)[C@H](C)O2)C1)C(=O)c1ccccc1C3=O`: the “activity change, negative = cytotoxicity” value was 20.2%.
Regarding `COc1c(Br)cc(Br)c(C)c1Br`, the “activity change, negative = cytotoxicity” value was 3.8%.
